# The supplement of paper PMC10412459
# Tested on: K562 SF3B1 K700E vs K562 SF3B1 WT
# Test: surviving fraction ratio K562 SF3B1 K700E / K562 SF3B1 WT (each relative to DMSO); higher = less selective killing of SF3B1 K700E cells
# Conditions: 5 days
# Procedure, shortened: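 In 384-well plates holding 250 cells per well, isogenic K562 cells bearing an engineered mutant allele and matched wild-type cells received compounds from an in-house 80-compound library 24 h after seeding. Doses were 0.5, 1, 5, 10, 50, 100, 500 and 1,000 nM, with 5 d of continuous culture. Surviving fractions were taken from CellTiter-Glo readings and normalised to DMSO. The value reported is the mutant-over-wild-type ratio of these fractions.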
Structure (SMILES),surviving fraction ratio K562 SF3B1 K700E / K562 SF3B1 WT (0.5nM),surviving fraction ratio K562 SF3B1 K700E / K562 SF3B1 WT (1nM),surviving fraction ratio K562 SF3B1 K700E / K562 SF3B1 WT (5nM),surviving fraction ratio K562 SF3B1 K700E / K562 SF3B1 WT (10nM),surviving fraction ratio K562 SF3B1 K700E / K562 SF3B1 WT (50nM),surviving fraction ratio K562 SF3B1 K700E / K562 SF3B1 WT (100nM),surviving fraction ratio K562 SF3B1 K700E / K562 SF3B1 WT (500nM),surviving fraction ratio K562 SF3B1 K700E / K562 SF3B1 WT (1000nM)
COc1cc2ncnc(Nc3ccc(F)c(Cl)c3)c2cc1NC(=O)/C=C/CN1CCCCC1,0.911,0.948,0.89,0.805,0.886,0.945,0.756,0.642
CS(=O)(=O)CCNCc1ccc(-c2ccc3ncnc(Nc4ccc(OCc5cccc(F)c5)c(Cl)c4)c3c2)o1 [lapatinib],0.726,0.755,0.828,0.669,0.99,0.906,0.898,0.665
Cn1ncnc1[C@H]1c2n[nH]c(=O)c3cc(F)cc(c23)N[C@@H]1c1ccc(F)cc1 [talazoparib],0.824,0.778,0.775,0.743,0.552,0.571,0.794,–
CO[C@H]1C[C@@H]2CC[C@@H](C)[C@@](O)(O2)C(=O)C(=O)N2CCCC[C@H]2C(=O)O[C@H]([C@H](C)C[C@@H]2CC[C@@H](OCCO)[C@H](OC)C2)CC(=O)[C@H](C)/C=C(\C)[C@@H](O)[C@@H](OC)C(=O)[C@H](C)C[C@H](C)/C=C/C=C/C=C/1C [everolimus],0.697,0.655,0.712,0.806,0.702,0.697,0.824,0.967
Cc1ccc(NC(=O)c2ccc(CN3CCN(C)CC3)cc2)cc1Nc1nccc(-c2cccnc2)n1 [imatinibmesylate],0.696,0.74,0.733,0.692,0.55,0.617,1.5,1.1
NS(=O)(=O)OC[C@@H]1C[C@@H](n2ccc3c(N[C@H]4CCc5ccccc54)ncnc32)C[C@@H]1O,0.743,0.708,0.772,0.687,0.74,1.51,1.22,1.07
CNC(=O)c1ccc(N2C(=S)N(c3ccc(C#N)c(C(F)(F)F)c3)C(=O)C2(C)C)cc1F,0.896,0.933,0.864,1.07,0.871,0.847,0.769,0.98
